Results published in PubChem BioAssay.
Activity calls are given as the source filed them.

How the values were obtained:
[1] = test system: Human papillomavirus type 1a protein E7 (residues 44-93); test: HPV1a E7 fragment binders on microarrays, primary screen, biochemical, small-molecule microarray, residues 44-93, 635 nm fluorescence (AID 1108); conditions: small-molecule microarray binding, fluorescence 635 nm; higher = more signal;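 also: E7 fragment applied at 1 µg/mL in TBST for 1 h at 4 C; score combines spot fluorescence with its signal to noise ratio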
[2] = modulators of HCV replicon luciferase signal, primary screen, HCV replication inhibitor project, Huh7 cells, luciferase reporter (AID 1109); conditions: 48 h, higher = more signal;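 also: huh7 hepatoma cells harbouring a luciferase neomycin HCV replicon reporter; luciferase luminescence as measure of HCV replicon replication; test concentration not given here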
[3] = target: Left-right determination factor 2 (Homo sapiens) (UniProt O00292); test: LEFTY2 binders on small-molecule microarrays, primary screen, biochemical, small-molecule microarray, 635 nm fluorescence scan (AID 1110); conditions: LEFTY2 binding, higher = more signal
[4] = target: Calmodulin-1 (Homo sapiens) (UniProt P0DP23); test: CALM1 binders on microarrays, EGTA buffer, profiling panel, biochemical, small-molecule microarray, Cy5-labelled CALM1 (AID 1111); conditions: Cy5-CALM1 binding fluorescence, higher = more signal;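 also: labelled calmodulin applied in Tris saline Tween buffer holding calcium plus EGTA and DTT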
[5] = target: Calmodulin-1 (Homo sapiens) (UniProt P0DP23); test: calcium-bound CALM1 binders on microarrays, profiling panel, artefact control for SMM control-protein annotation, biochemical, small-molecule microarray, Cy5-labelled CALM1, plus calcium (AID 1112); conditions: Cy5-CALM1 binding fluorescence, higher = more signal;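 also: score merges spot fluorescence with signal to noise from triplicate slides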
[6] = small-molecule microarray binders of probe aWnt5a, primary screen, biochemical, biotinylated probe, 635/667 nm fluorescence (AID 1113); conditions: higher = more signal;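 also: score merges 667 nm fluorescence intensity with signal-to-noise per printed feature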
[7] = small-molecule microarray binders of probe aShh, primary screen, biochemical, biotinylated probe, 635/667 nm fluorescence (AID 1114); conditions: higher = more signal;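 also: probe is biotin-labelled aShh protein from a stem cell growth factor screen; measures binding of labelled protein to compounds printed on the slide; score merges feature fluorescence at 667 nm with signal-to-noise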
[8] = small-molecule microarray binders of probe aNog, primary screen, biochemical, biotinylated probe, 635/667 nm fluorescence (AID 1115); conditions: higher = more signal;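 also: probe is biotinylated aNog protein used at 0.15 µg/mL for 1 h at 4 C; z-score combines 667 nm fluorescence of each spot with its signal to noise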
[9] = target: Torsin-1A-interacting protein 1 (Homo sapiens) (UniProt Q5JTV8); test: LAP1 binders from COS7 cell lysate, primary screen, small-molecule microarray, 635/667 nm fluorescence (AID 1116); conditions: COS7-hLAP1 lysate binding, 635 nm fluorescence, higher = more signal
[10] = target: Alpha-bungarotoxin (Bungarus multicinctus) (UniProt P60615); test: alpha-bungarotoxin binders on microarray, profiling panel, artefact control for SMM control protein annotation, biochemical, small-molecule microarray, Alexa647 label, 635/667 nm fluorescence (AID 1117); conditions: alpha-BTX-A647 binding fluorescence, higher = more signal
Albumin (Bos taurus) = Albumin (Bos taurus) (UniProt P02769); test: bovine serum albumin binders on microarray, profiling panel, artefact control for SMM control protein annotation, biochemical, small-molecule microarray, Alexa647 label, 635/667 nm fluorescence (AID 1118); conditions: BSA-A647 binding, fluorescence 635 nm, higher = more signal;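 also: score merges 667 nm emission intensity and signal-to-noise per printed compound spot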
[11] = small-molecule microarray binders of probe aXIP, primary screen, biochemical, NeuroSMM set, 635/667 nm fluorescence (AID 1119); conditions: higher = more signal, called active from +8 up or from −8 down;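 also: probe is the protein aXip251-270 applied at 1 µg/mL to compound-printed slides; binding of probe to printed compounds measured as 667 nm fluorescence plus signal to noise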
[12] = small-molecule binders of probe aNOTCH3, primary screen, biochemical, small-molecule microarray, 635/667 nm fluorescence (AID 1120); conditions: higher = more signal;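 also: probe is a biotin-tagged antibody raised against NOTCH3 rather than NOTCH3 protein; score merges spot fluorescence near 667 nm with spot signal to noise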
[13] = small-molecule binders of probe aNOTCH2, primary screen, biochemical, small-molecule microarray, 635/667 nm fluorescence (AID 1121); conditions: higher = more signal;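 also: score merges feature fluorescence read at 667 nm with its signal to noise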
[14] = target: Carbonic anhydrase 2 (Homo sapiens) (UniProt P00918); test: CAII small-molecule binders, profiling panel, biochemical, small-molecule microarray, Alexa647-labelled CAII (AID 1122); conditions: CAII-A647 binding fluorescence, higher = more signal
[15] = COS7 lysate on small-molecule microarray, probe aHis, 635 nm (AID 1123); conditions: COS7 cell lysate, fluorescence, higher = more signal;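 also: z-score combines 667nm fluorescence intensity with signal-to-noise per printed compound spot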
[16] = compound binding in COS7 lysate, probe aLAP1, primary screen, cell lysate, small-molecule microarray (AID 1124); conditions: probe aLAP1, fluorescence, higher = more signal;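 also: lysate comes from COS7 cells expressing LAP1 and is applied at 0.3 µg/mL; score merges spot fluorescence near 667 nm with signal-to-noise over triplicate slides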
Sam68 (KHDRBS1) = test: Sam68 small-molecule binders, primary screen, biochemical, small-molecule microarray, 635 nm fluorescence (AID 1125); conditions: small-molecule microarray binding, higher = more signal;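 also: score merges 667 nm channel intensity with signal to noise over triplicate slides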
[17] = test system: Chordin-like protein 2 (CHRDL2); test: CHRDL2 small-molecule binders, primary screen, biochemical, small-molecule microarray, 635 nm fluorescence (AID 1126); conditions: small-molecule microarray binding, fluorescence 635 nm; higher = more signal;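 also: printed compound slides probed with Chrdl2 protein at 4 µg/mL for 1 h at 4 C; score merges 667 nm emission intensity with signal to noise over three replicate slides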
[18] = target: Concanavalin-A (Canavalia ensiformis) (UniProt P02866); test: ConA small-molecule binders, primary screen, artefact control for SMM control protein annotation, biochemical, small-molecule microarray, Alexa647 label, 635 nm (AID 1127); conditions: ConA-A647 binding fluorescence, higher = more signal;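 also: z combines 667 nm emission intensity with signal-to-noise across three replicate slides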
Sequence of Concanavalin-A (Canavalia ensiformis) (P02866 whole entry, looked up): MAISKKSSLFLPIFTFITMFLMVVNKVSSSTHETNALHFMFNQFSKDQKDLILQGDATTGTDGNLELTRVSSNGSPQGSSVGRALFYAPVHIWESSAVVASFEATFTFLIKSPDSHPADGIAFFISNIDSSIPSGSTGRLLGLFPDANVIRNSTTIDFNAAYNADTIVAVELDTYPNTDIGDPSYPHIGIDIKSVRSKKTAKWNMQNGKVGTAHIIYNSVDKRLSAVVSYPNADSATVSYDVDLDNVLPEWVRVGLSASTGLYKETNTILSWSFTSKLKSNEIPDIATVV

Sequence of Albumin (Bos taurus) (P02769 whole entry, looked up): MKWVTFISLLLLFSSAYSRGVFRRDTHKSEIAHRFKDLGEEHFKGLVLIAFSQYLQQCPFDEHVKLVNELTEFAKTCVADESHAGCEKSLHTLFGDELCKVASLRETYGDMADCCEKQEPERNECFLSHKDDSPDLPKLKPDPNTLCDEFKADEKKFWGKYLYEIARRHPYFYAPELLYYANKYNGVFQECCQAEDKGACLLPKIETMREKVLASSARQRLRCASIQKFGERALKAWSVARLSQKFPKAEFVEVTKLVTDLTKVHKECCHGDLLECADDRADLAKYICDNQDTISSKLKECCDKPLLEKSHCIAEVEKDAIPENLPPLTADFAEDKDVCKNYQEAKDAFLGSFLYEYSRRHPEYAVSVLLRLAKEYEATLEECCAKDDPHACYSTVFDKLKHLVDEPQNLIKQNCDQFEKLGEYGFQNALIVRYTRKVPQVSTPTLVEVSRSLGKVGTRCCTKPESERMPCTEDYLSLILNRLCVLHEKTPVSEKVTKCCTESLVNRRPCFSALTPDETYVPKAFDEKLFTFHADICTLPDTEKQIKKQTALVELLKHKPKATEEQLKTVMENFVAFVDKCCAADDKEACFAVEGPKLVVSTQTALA
Sequence of Alpha-bungarotoxin (Bungarus multicinctus) (P60615 whole entry, looked up): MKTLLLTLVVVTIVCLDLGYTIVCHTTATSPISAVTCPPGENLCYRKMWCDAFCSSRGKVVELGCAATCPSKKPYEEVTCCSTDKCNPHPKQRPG
Sequence of Torsin-1A-interacting protein 1 (Homo sapiens) (Q5JTV8 whole entry, looked up): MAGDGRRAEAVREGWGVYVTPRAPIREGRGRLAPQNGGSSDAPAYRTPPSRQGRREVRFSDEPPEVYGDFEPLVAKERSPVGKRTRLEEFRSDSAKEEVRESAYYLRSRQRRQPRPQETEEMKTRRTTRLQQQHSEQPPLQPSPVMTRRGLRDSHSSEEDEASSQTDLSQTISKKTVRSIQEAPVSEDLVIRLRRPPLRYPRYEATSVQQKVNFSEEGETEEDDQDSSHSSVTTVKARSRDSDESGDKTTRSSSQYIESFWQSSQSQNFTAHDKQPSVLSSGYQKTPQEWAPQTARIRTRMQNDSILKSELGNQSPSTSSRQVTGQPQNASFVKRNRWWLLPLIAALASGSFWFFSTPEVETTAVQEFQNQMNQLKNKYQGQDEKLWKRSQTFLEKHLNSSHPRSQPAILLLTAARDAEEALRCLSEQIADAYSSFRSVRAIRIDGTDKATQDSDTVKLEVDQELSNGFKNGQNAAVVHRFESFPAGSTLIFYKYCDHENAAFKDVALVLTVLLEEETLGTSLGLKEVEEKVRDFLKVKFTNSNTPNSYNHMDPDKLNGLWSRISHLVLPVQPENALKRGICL
Sequence of Left-right determination factor 2 (Homo sapiens) (O00292 whole entry, looked up): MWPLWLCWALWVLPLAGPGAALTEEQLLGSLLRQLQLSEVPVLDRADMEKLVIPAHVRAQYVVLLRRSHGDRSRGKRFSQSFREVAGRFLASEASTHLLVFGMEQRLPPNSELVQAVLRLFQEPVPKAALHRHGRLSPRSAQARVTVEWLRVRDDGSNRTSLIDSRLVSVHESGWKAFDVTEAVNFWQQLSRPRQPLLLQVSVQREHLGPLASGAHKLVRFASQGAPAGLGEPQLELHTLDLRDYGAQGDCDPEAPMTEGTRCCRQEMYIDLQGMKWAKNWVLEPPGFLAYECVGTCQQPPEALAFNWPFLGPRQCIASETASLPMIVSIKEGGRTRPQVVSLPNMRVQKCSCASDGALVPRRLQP

Row | SMILES | composite z-score [1] | z-score [2] | composite z-score [3] | composite z-score [4] | composite z-score [5] | composite z-score [6] | composite z-score [7] | composite z-score [8] | composite z-score [9] | composite z-score [10] | composite z-score (Albumin (Bos taurus)) | composite Z-score [11] | composite z-score [12] | composite z-score [13] | composite z-score [14] | composite z-score [15] | composite z-score [16] | composite z-score (Sam68 (KHDRBS1)) | composite z-score [17] | composite z-score [18]
1 | CC(C)(C)N1C(=O)[C@H]2[C@H]3[C@H](O)[C@H](O)CC(=NOCc4ccccc4)[C@H]3CC[C@H]2C1=O | -0.397 | 0.561 | -0.0786 | 0.157 | -0.272 | -0.0125 | -0.154 | 0.299 | 0.185 | 1.28 | 0.0116 | -0.491 (inactive) | 0.0961 | -0.057 | -0.0598 | 0.376 | 0.699 | -0.217 | 0.737 | -0.344
2 | CCN1C(=O)[C@H]2[C@H]3[C@H](O)[C@H](O)CC(=O)[C@@H]3CC[C@H]2C1=O | 0.869 | 0.105 | 0.685 | 0.0536 | -0.493 | -0.192 | -0.138 | -0.237 | 0.467 | 0.488 | 0.4 | -0.141 (inactive) | -0.0377 | -0.179 | 0.0044 | 0.304 | 0.335 | 0.826 | 0.503 | 0.735
3 | COC(=O)CC=C[C@@H](C)[C@@H](C=NOC[C@@H](O)[C@H]1O[C@@H]2OC(C)(C)O[C@@H]2[C@H]1O)NS(=O)(=O)c1ccc(C)cc1 | 0.496 | -0.499 | 0.417 | 0.0636 | -0.627 | -0.0882 | -0.715 | 0.0416 | 0.167 | 0.101 | -0.0786 | -0.72 (inactive) | -0.215 | -0.289 | -0.0777 | -0.152 | -0.372 | 0.524 | 0.42 | -0.137
4 | CCCNC(=O)OC[C@H]1O[C@H](CCON=C(C)CCN2CCCc3nc(C)c(C)cc32)C=C[C@@H]1Oc1ccc(OC)cc1 | 0.652 | -2.36 | 0.425 | 0.65 | 0.241 | -0.119 | 0.0952 | 0.358 | 0.186 | 0.782 | 0.727 | 0.475 (inactive) | 0.0894 | -0.0846 | 0.147 | 1.21 | 0.0156 | 1.29 | 0.0783 | 0.925
5 | Cc1ccc(S(=O)(=O)N[C@H]2COC(=O)CC=C[C@@H](C)COC(=O)CC=C[C@@H]2C)cc1 | -0.572 | 0.391 | 0.449 | -0.606 | -1.24 | -0.12 | -0.153 | -0.222 | 0.163 | -0.361 | -1.17 | -0.821 (inactive) | -0.163 | -0.186 | -0.41 | -0.688 | -0.209 | 0.393 | 1.23 | -0.351
6 | CCO[C@H](c1cc(OC)cc([N+](=O)[O-])c1OC)[C@H](C)C=CCC(=O)OC | -0.679 | 0.265 | 0.46 | -0.432 | -1.36 | -0.248 | -0.214 | -0.0278 | 0.11 | -0.0356 | -0.424 | 0.277 (inactive) | -0.0682 | -0.122 | -0.324 | -0.925 | 0.251 | 0.143 | 0.516 | -0.221
